APE1 inh: qHTS Assay for Inhibitors of the Human Apurinic/apyrimidinic Endonuclease 1 (APE1). DNA repair nuclease/redox regulator APEX1 (Homo sapiens), P27695. recombinant APE1, TAMRA/BHQ-2 abasic DNA cleavage fluorescence. Potency, µM (titrated, usually from 65.8 µM), for inactives: at the highest dose activity change, negative = inhibition, actives largely listed as inhibitors. hit rate 0.35% among 350,000. AID 2517, 2012;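 note: plate controls were vehicle for no effect and reference inhibitor for full effect; nearly all actives have a fitted effect of over 55% in size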
Target sequence (P27695 whole entry, looked up): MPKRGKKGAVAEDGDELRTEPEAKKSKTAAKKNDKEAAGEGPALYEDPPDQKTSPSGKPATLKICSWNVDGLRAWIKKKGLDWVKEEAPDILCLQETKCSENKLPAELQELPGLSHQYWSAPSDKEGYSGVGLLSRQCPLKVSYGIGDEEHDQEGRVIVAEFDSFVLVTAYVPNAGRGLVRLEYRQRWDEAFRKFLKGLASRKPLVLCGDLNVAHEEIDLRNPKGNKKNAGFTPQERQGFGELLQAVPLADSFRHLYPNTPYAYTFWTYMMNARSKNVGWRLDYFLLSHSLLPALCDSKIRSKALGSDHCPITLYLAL
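Enzyme (0.75 nM final) and test compound are incubated 15 min at room temperature before adding 50 nM quenched THF abasic-site duplex. Cleavage dequenches TAMRA, followed at 525/598 nm over three reads one minute apart.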
TDP1 block: qHTS Assay for Inhibitors of Tyrosyl-DNA Phosphodiesterase (TDP1); Tyrosyl-DNA phosphodiesterase 1 (Homo sapiens), Q9NUW8; recombinant TDP1, AlphaScreen DNA substrate cleavage; Potency, µM (series often up to 130 µM), for the others: at the highest dose activity change, negative = inhibition, actives largely listed as inhibitors; hit rate 0.28% among 350,000; AID 485290, 2010; note: nearly all actives have a fitted effect of over 40% in size
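Here, a 5' biotin and 3' phosphotyrosine-FITC DNA oligonucleotide reports Tdp1 activity: intact substrate bridges AlphaScreen beads, while cleavage leaves a 3' phosphate and drops signal. All incubations at room temperature.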
L3MBTL1 block: qHTS Assay for the Inhibitors of L3MBTL1. AlphaScreen L3MBTL1–H3K9me1 peptide binding. Lethal(3)malignant brain tumor-like protein 1 (Homo sapiens), Q9Y468. Potency, µM (top dose mostly 57.1 µM), for the others: at the highest dose activity, negative = inhibition, most hits filed as inhibitors. hit rate 0.66% among 230,000; note: nearly all actives have a fitted effect of over 60% in size
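First, the protein-peptide complex forms for 30 min at room temperature (L3MBTL1 50 nM, biotinylated H3K9me1 peptide 75 nM). Next, compounds are pin-transferred and incubated 30 min. Finally, AlphaScreen beads are added and read after 30 min.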
RECQ1 inh: qHTS Assay for Inhibitors of RecQ-Like Dna Helicase 1 (RECQ1); ATP-dependent DNA helicase Q1 (Homo sapiens), P46063; RECQ1 DNA unwinding, red fluorescence kinetic read; Potency, µM (series often up to 57.3 µM), inactives show at the highest dose activity, negative = inhibition, hits mostly inhibitors; hit rate 0.54% among 240,000;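 note: plate controls were vehicle for no effect and no enzyme for full effect; nearly all actives have a fitted effect of over 30% in size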
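RECQ1T1 50 nM; forked duplex (20 bp + 30-nt ss tails) 200 nM, ATP 2 mM final; pH 8.0, 2 mM MgCl2, 2.5 ug/ml poly(dI-dC); 15 min compound preincubation; discontinuous kinetic read over 2 h at RT.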
JMJD2E inh: qHTS Assay for Inhibitors of Human Jumonji Domain Containing 2E (JMJD2E) | hit rate 1.6% among 230,000 | JMJD2E catalytic domain, FDH-coupled NADH fluorescence (FDH is formaldehyde dehydrogenase) | Potency, µM (doses to about 57.1 µM), for the others: at the highest dose activity change, negative = inhibition, hits mostly inhibitors | Lysine-specific demethylase 4E (Homo sapiens), B2RXH2; active = well fitted inhibition curve with a large enough effect, not every such curve was filed as active; inconclusive = small, poorly fitted or top-dose-only effect, or another doubt; inactive = no such curve, though single readings can be large or run the other way;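 note: 0% = wells with enzyme and -100% = buffer wells without enzyme; nearly all actives have a fitted effect of over 50% in size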
Target sequence (B2RXH2 1-337 limits assumed): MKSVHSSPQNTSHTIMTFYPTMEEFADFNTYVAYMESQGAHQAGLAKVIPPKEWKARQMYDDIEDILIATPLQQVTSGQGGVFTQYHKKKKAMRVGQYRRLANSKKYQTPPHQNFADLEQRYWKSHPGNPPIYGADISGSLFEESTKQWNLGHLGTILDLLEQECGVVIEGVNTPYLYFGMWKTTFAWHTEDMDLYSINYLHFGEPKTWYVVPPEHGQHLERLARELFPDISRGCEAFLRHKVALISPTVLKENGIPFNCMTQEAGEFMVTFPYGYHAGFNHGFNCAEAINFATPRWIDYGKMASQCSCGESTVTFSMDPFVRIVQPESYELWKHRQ
BLM inh: qHTS Assay for Inhibitors of Bloom's syndrome helicase (BLM); RecQ-like DNA helicase BLM (Homo sapiens), P54132; recombinant BLM DNA unwinding, fluorescence dequenching; Potency, µM (highest dose often 56.1 µM), without a hit: top-dose activity change, negative = inhibition, usual class: inhibitors; hit rate 0.2% among 350,000;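 note: plate controls were vehicle for no effect and no enzyme for full effect; nearly all actives have a fitted effect of over 35% in size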
An asterisk follows results filed as active; i = inactive; ? = inconclusive; nt = no result given; ! = repeats disagree; [ ] = remark or other dose. The sample as a whole holds a higher share of hits than the screen did. Unless noted, calls come from the whole dose curve; as a rule, active = well fitted curve in the direction sought with a large enough effect; inconclusive = small, poorly fitted or top-dose-only effect, or another doubt; inactive = no such curve, though single readings can be large; an effect the other way counts as inactive or inconclusive. Unless noted, % is set by controls: 0 for no effect and ±100 for the full control effect; potency is the fitted concentration of half-maximal effect.

SMILES	APE1 inh	TDP1 block	L3MBTL1 block	RECQ1 inh	JMJD2E inh	BLM inh
Cc1ccc(CSc2nnc(SCC(=O)N/N=C/C=C/c3ccco3)s2)cc1	35µM*	3%	?	-26%	-17%	?
CCN(CC)c1ccc(C=C2C(=O)OC(c3ccccc3)OC2=O)cc1 (centres undefined)	12%	1%	nt	13%	-23%	-3%
CN1C2CCC1/C(=C/c1cccn1C)C(=O)/C2=C\c1cccn1C	-3%	0%	4.5µM*	-8%	-3%	-10%
O=C(O)C1Nc2ccc(Br)cc2C2C=CCC12 (centres undefined)	?	nt	nt	nt	nt	16µM*
Cc1cc([N+](=O)[O-])ccc1-c1ccc(C2Nc3ccccc3C(=O)N2O)o1 (centres undefined)	13%	14%	-5%	-3%	28µM*	-8%
NCCc1cnc(-c2cccc(C(F)(F)F)c2)[nH]1	-5%	10%	nt	-13%	nt	-4%
O=C(O)CC(SCC(=O)Nc1ccccc1)C(=O)O (centres undefined)	0%	1%	0%	-13%	?	-4%
COc1ccc(S(=O)(=O)N(C)Cc2cccs2)cc1Br	-6%	-7%	nt	i	-2%	-7%
C=CCN=c1scc(-c2ccco2)n1/N=C/c1ccc(O)c(O)c1O	?	nt	18µM*	-10%	11µM*	-27%
Cn1c(SCC(=O)N/N=C/C=C\c2ccco2)nc2ccccc21	-5%	-4%	?	-9%	0%	2%
CCOc1cc(CNc2ccc(N3CCCCC3)cc2)cc(Br)c1OCC(=O)NC(C)(C)C	-1%	11%	28µM*	-11%	3.2µM*	-9%
O=C(CNC(=O)c1ccc2c(c1)OCCO2)N/N=C/c1ccc(O)cc1O	11%	8%	-4%	-9%	13µM*	-5%
COc1ccc(/C=N/N=C2/NC(=O)C(CC(=O)O)S2)cc1OCc1ccccc1Cl (centres undefined)	?	-15%	?	-6%	-4%	-5%
CC(C)(C)OC(=O)NCC(=O)NNC(=O)c1cc2ccccc2[nH]1	nt	0%	nt	nt	nt	nt
COC(=O)CC1=C(C(=O)OC)C(c2cccs2)C(C#N)=C(N)O1 (centres undefined)	9%	2%	-2%	-3%	22µM*	-1%
COc1ccc(C(CC(=O)N2CCOCC2)c2c(OC)cc(OC)c3c(-c4ccccc4)cc(=O)oc23)cc1 (centres undefined)	32µM*!	-4%	nt	-21%	0%	22µM*!
COc1cccc(/C=N/NC(=O)CNC(=O)C2COc3ccccc3O2)c1O (centres undefined)	4%	3%	6%	-10%	18µM*	0%
COc1ccc(-c2csc(NC(=O)CSc3nc4ccccc4c(=O)[nH]3)n2)cc1	21%[12.4 µM]	79µM*	nt	nt	nt	-15%
O=C1/C(=C\c2ccc(O)c(O)c2)C(c2ccccc2)=NN1c1ccccc1	?	8%	14µM*	?	14µM*	?
O=S(=O)(c1cccc(-c2n[nH]c(=S)n2-c2ccccc2)c1)N1CCCC1	-8%	nt	nt	nt	nt	nt
COC(=O)c1sc(-c2cccs2)cc1NC(=O)/C=C/C(=O)O	-3%	0%	nt	-7%	?	16µM*
Cc1ccc(NS(=O)(=O)c2cc3c(cc2C)NC(=O)CO3)cc1C	nt	1%	nt	nt	nt	nt
O=C(Oc1ccc2c(=O)c(Cl)coc2c1)c1ccncc1	?	-3%	-2%	2%	?	-7%
O=c1cc(-c2ccc(O)c(O)c2)oc2ccc3ccccc3c12	0.42µM*	nt	-10%	nt	nt	nt
CCCCCNCCCCC	6%	4%	nt	-2%	nt	nt
SMILES	APE1 inh	TDP1 block	L3MBTL1 block	RECQ1 inh	JMJD2E inh	BLM inh
O=c1nc2c(O)cccn2c2c1c(=O)[nH]c1ccccc12	4%	-6%	-11%	-8%	11µM*	7.9µM*
CC(/C=C/C(=O)NO)=C\[C@@H](C)C(=O)c1ccc(N(C)C)cc1	3%	10%	nt	11%	nt	1%
COc1ccccc1C(=O)NCCn1cc(SCC(=O)Nc2ccccc2F)c2ccccc21	nt	3%	nt	nt	nt	-4%
COc1cc([N+](=O)[O-])cc(/C=N/NC(=O)Cn2nccc2C)c1O	-3%	9%	nt	4%	13µM*	1%
CCOC(=O)CCCCC(=O)c1[nH]c(=O)[nH]c1CSc1nc2ccccc2[nH]1	?	6%	13µM*	i	?	-9%
Cc1ccccc1N1C(S)=C(C#N)C(=O)NC1c1ccco1 (centres undefined)	14%	-3%	?	25µM*	-29%	-27%
COCc1cc(C)nc(OCC(=O)N/N=C/c2ccc(O)cc2O)c1C#N	1%	8%	nt	-4%	25µM*	-6%
O=C1[C@H]2[C@H]3[C@H](O)[C@H](O)C/C(=N/OCc4ccccc4)[C@@H]3CC[C@@H]2C(=O)N1c1cccc(Oc2ccccc2)c1	?	6%[21 µM]	nt	0%[11.5 µM]	nt	-3%[12.4 µM]
CCCCCCCCCCCCCCCCCC(=O)NCC(COP(=O)([O-])OCC[N+](C)(C)C)OCC (centres undefined)	-6%	5%	nt	i	-1%	nt
O=C(C=C1SCCS1)/C=C/c1ccco1	?	nt	?	-5%	-5%	?
Cc1ccc(-c2nc(-c3cc4cc(Cl)ccc4oc3=O)sc2C)cc1	nt	-8%	nt	nt	nt	nt
NC(=O)COC(=O)c1cc(-c2ccco2)nc2ccccc12	?	nt	-3%	?	?	-3%
COc1ccc(-c2csc(N(CCCN(C)C)C(=O)c3ccccc3C)n2)cc1	37%	nt	35µM*	nt	nt	5%
COc1cccc2nc(-c3cccs3)nc(NN3C(=O)C=C(C)C3=O)c12	10%	13%	nt	-6%	nt	-4%
Cn1c2ccccc2c(=O)n2c(=O)c3ccccc3cc12	?	-1%	-16%	0%	0%	25µM*
Oc1ccc2ccccc2c1N=Nc1ccccn1	0%	9%	10µM*	i	?	-3%
O=C(N/N=C/c1cc([N+](=O)[O-])ccc1O)c1ccc2c(c1)OCCO2	2%	8%	4%	6%	25µM*	-2%
O=C(N/N=C/c1ccc([N+](=O)[O-])o1)c1cc2c(ccc3ccccc32)o1	18%	0%	6.3µM*	-2%	?	7.9µM*

Bioassay records as filed in PubChem.
